The panel holds about 83,000 compounds, 20% with a hit somewhere; the sample as a whole holds those more often.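 Method: cells in 96-well plates; compound added at one concentration; 48 h incubation; percent growth measured; values under 10 scored active.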 Values without a mark were called inactive. The source made the active and inactive calls.

Data on 37 molecules can be found in PubChem BioAssay (NCI).

The assay has as its system RPMI-8226 leukemia. The experiment in a line: NCI-60 one-dose screen, 48 h (100 = growth as untreated, 0 = no growth, -100 = all killed). The following applies: 10 µM.
For the molecule `CN1CCN(c2ccc(Nc3nc(N4CCN(S(=O)(=O)c5ccc(F)cc5)CC4)c4sccc4n3)cc2)CC1`, the growth is -24.2% (active).

Turning to `CCCCCc1ccc(S(=O)(=O)Nc2cc(-c3csc(N(C)C(C)=O)n3)ccc2N2CCN(C)CC2)cc1`, the growth is -9.26% (active). In the case of `CN1CCN(c2ccc(Nc3nc(NCCCNC(=O)C4CCCCC4)c4sccc4n3)cc2)CC1`, the growth was -12.3% (active). The value for `N[C@@H](CSSC[C@H](N)C(=O)Nc1ccc(OCC2CCCC2)cc1)C(=O)Nc1ccc(OCC2CCCC2)cc1` was -57.3% (active). The value for `COc1ccc2nc(Cl)c(-c3cc(-c4ccccc4)nc(=O)[nH]3)cc2c1` was -14.7% (active). `O=C(Nc1ccc(OCc2ccccc2)cc1)Nc1ccc(Cl)c(C(F)(F)F)c1`: the growth was -30.4% (active). In the case of `COc1ccc2[nH]c(O)c(N=NC(=O)COc3ccc(NC(=O)Nc4ccc(Cl)cc4)cc3)c2c1`, the growth was 32.1%. For the molecule `Cc1cc2c(c(O)c1Br)-c1ncoc1C(=O)[C@]1(C)CC[C@H](C(C)C)[C@H]21`, the growth is 4.28% (active).

`CCN1CCN(c2ccc(NC(=O)Nc3ccc4c(c3F)CCN4c3ccnc(C(=O)NC)c3)cc2C(F)(F)F)CC1`: the growth is -40.2% (active).

With `O=C1Nc2ccc(F)cc2/C1=C/c1cccc(OCc2ccccc2)c1`, the growth was -28.1% (active).

For `Cc1ccc(NC(=O)c2ccc(-n3c(=O)[nH]c4ccccc4c3=O)cc2)cc1`, the growth is 133%. In the case of `O=C(Nc1ccncc1)c1ccc(-n2c(=O)[nH]c3ccccc3c2=O)cc1`, the growth is 100%.

On to `Cc1ccc(-c2cc(-c3cc4ccccc4nc3Cl)[nH]c(=S)n2)cc1`, for which the growth was 64.6%. For `O=C(c1ccc(Cl)cc1)C1[C@H](c2ccc(Br)cc2)[C@@H](c2ccccc2)NC12C(=O)Nc1ccc(Cl)cc12` (some centres not stated), the growth was -15.4% (active). In the case of `O=C(O)CCCCCCCCCCN1C(=O)/C(=C/c2cnc(-c3ccc(Cl)cc3)s2)SC1=S`, the growth was 74.9%. As to `CN1CCN(c2ccc(Nc3nc(N4CCN(S(=O)(=O)c5ccc(Cl)cc5)CC4)c4sccc4n3)cc2)CC1`, the growth was -23.6% (active). With `CN1CCN(c2ccc(C(=O)/C=C/c3cc(Br)ccc3F)cc2)CC1`, the growth was -24.7% (active). With `O=c1nc(-c2ccccc2)cc(-c2cc3ccccc3nc2Cl)[nH]1` the figure was -29.4% (active); with `CC1=C2C(=C[C@@](C)(CO)[C@@H]2O)/C(=N\N)[C@](C)(O)C12CC2`, 56.2%; with `O=C(c1ccc(O)cc1)C1[C@H](c2ccc(Br)cc2)[C@@H](c2ccccc2)NC12C(=O)Nc1ccc(Br)cc12` (some centres not stated), 1.12% (active). For `COc1ccc(C=CC(=O)c2ccc(-n3c(C)nc4c(cnn4-c4ccccc4)c3=O)cc2)cc1`, the growth is -18.8% (active).

`O=C(c1ccc(O)cc1)C1[C@H](c2ccccc2Br)[C@@H](c2ccccc2)NC12C(=O)Nc1ccc(Cl)cc12` (some centres not stated): the growth is 4.84% (active).

As for `O=C(c1ccccc1)n1ccc(-c2cc3cc(Br)ccc3oc2=O)n1`, the growth was 24.6%. As to `C#Cc1ccc(S(=O)(=O)Nc2cccc(-c3csc(NC(C)=O)n3)c2)cc1`, the growth is 42.1%. Turning to `O=C(N/N=C/c1ccc(-c2cccc([N+](=O)[O-])c2)o1)c1[nH]c2ccc(Br)cc2c1-c1ccccc1`, the growth is 12%. For the molecule `O=C(Nc1nc2ccc([N+](=O)[O-])cc2s1)Nc1cc(Cl)ccc1I`, the growth was -40.9% (active). Take `C=C(c1ccc(OC)c(N)c1)c1cc(C)nc2ccccc12`: the growth is 10.9%. With `CNC(=O)c1cccc(N2CCc3c2ccc(NC(=O)Nc2ccc(N4CCN(C)CC4)c(C(F)(F)F)c2)c3F)c1`, the growth is -41.1% (active).

For the molecule `COc1ccc([C@H]2C(C(=O)c3ccc(Cl)cc3)C3(N[C@@H]2c2ccccc2)C(=O)Nc2ccc(Br)cc23)cc1` (some centres not stated), the growth is -10.6% (active).

`CN1CCN(Cc2ccc(C(=O)Nc3cccc(Nc4ccc5cc(O)ccc5n4)c3)cc2C(F)(F)F)CC1`: the growth is -51.3% (active). Consider `Brc1ccc(/C=N/Nc2ncnc3sc4c(c23)CCN(Cc2ccccc2)C4)cc1`, for which the growth was 48.5%. As to `COc1ccc(C(C)=C(c2ccc(OCCCN(C)C)cc2)c2ccc(OCCCN(C)C)cc2)cc1`, the growth was -66% (active). Regarding `C=C(C)[C@@H]1CC[C@]2(C(=O)OC)CC[C@]3(C)[C@H](CC[C@@H]4[C@@]5(C)CC[C@H](N)C(C)(C)[C@@H]5CC[C@]43C)[C@@H]12`, the growth was -30.7% (active). Regarding `CS(=O)(=O)Nc1ccc(-c2ccc3c(c2)ncn3-c2ccc(NC(=O)Nc3ccc(Br)cc3)cc2)cc1`, the growth was -24% (active). As to `CCCS(=O)(=O)c1oc(-c2ccc(F)cc2)nc1S(=O)(=O)c1ccc(F)cc1`, the growth was -46.6% (active). Consider `CC(C)CCSc1nc(NC2CC2)c(C#N)c(-c2ccc(C(C)C)cc2)n1`, for which the growth is 101%. Consider `Cc1ccc(-c2nc3ccc(C(=O)N=Nc4c(O)[nH]c5ccc([N+](=O)[O-])cc45)cc3[nH]2)cc1`, for which the growth is 104%.
